The text below walks through data of PubChem BioAssay (NCI).

Each structure is given as a SMILES string. Compounds without any hit were thinned out: in the full panel of roughly 83,000, 20% have a hit.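 Single-concentration screen, 48 h exposure, 96-well plates. Endpoint: percent growth. Below 10 = active.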 Values without a mark were called inactive. The source made the active and inactive calls.

Test systems include SK-MEL-2 melanoma; SN12C renal; UO-31 renal; TK-10 renal; ACHN renal; CAKI-1 renal; A498 renal; MOLT-4 leukemia; SR leukemia; RPMI-8226 leukemia; OVCAR-8 ovarian; OVCAR-5 ovarian; OVCAR-4 ovarian; SK-OV-3 ovarian; IGROV1 ovarian; OVCAR-3 ovarian; NCI/ADR-RES ovarian; CCRF-CEM leukemia; HS 578T breast.
Holding throughout (assay): NCI-60 one-dose screen, 48 h (100 = growth as untreated, 0 = no growth, -100 = all killed)
Holding throughout (settings): 10 µM unless noted

With `Cc1csc(NC(=O)c2sc3nc(-c4cccs4)ccc3c2N)n1`, the growth in the experiment with SK-MEL-2 melanoma is 87.2%; in the experiment with SN12C renal it was 98%; in the experiment with UO-31 renal, 88%; in the experiment with TK-10 renal, 118%; with ACHN renal, 110%; in the experiment on CAKI-1 renal, 102%. The growth with A498 renal is 77.3%; in the experiment on MOLT-4 leukemia, 57.6%; in the experiment with SR leukemia, 81.5%; in the experiment with RPMI-8226 leukemia, 81.1%; in the experiment with OVCAR-8 ovarian, 97%; in the experiment with OVCAR-5 ovarian it was 116%. Moreover, the growth in the experiment with OVCAR-4 ovarian was 114%; with SK-OV-3 ovarian, 96.1%; with IGROV1 ovarian, 109%; with OVCAR-3 ovarian, 111%; in the experiment with NCI/ADR-RES ovarian, 94.1%.

On to `CCc1cc(Cc2cc(CC)cc(C(C)(C)C)c2O)c(O)c(C(C)(C)C)c1`, for which the growth with SK-MEL-2 melanoma was 52.9%; in the experiment on SN12C renal, 19.1%; in the experiment on UO-31 renal it was 30.4%; with TK-10 renal, 37.8%; in the experiment on ACHN renal, 13.1%; with CAKI-1 renal, 19.6%. Besides, the growth in the experiment on A498 renal is 63.7%; in the experiment with CCRF-CEM leukemia it was 12.9%; in the experiment with MOLT-4 leukemia, 14.4%; in the experiment on SR leukemia, -13.6% (active); in the experiment on RPMI-8226 leukemia, 7.4% (active); in the experiment with OVCAR-8 ovarian, 20.4%. The growth in the experiment with OVCAR-4 ovarian is 14.3%; with SK-OV-3 ovarian, 20.6%; in the experiment on IGROV1 ovarian, 36.3%; in the experiment on OVCAR-3 ovarian, 32.1%.

For the molecule `CCN(CC)CC(O)CNc1c2ccc(Cl)cc2nc2ccc(OC)cc12` (stereo not drawn), the growth is -63.4% (active) in the experiment on SK-MEL-2 melanoma; 4.08% (active) in the experiment with SN12C renal; -19.3% (active) with UO-31 renal; -21.8% (active) in the experiment with TK-10 renal; 12.1% in the experiment on ACHN renal; -63.6% (active) in the experiment with CAKI-1 renal. Also, the growth is 43.6% in the experiment with A498 renal; 0.913% (active) with CCRF-CEM leukemia; 4.43% (active) with MOLT-4 leukemia; 0.563% (active) in the experiment with SR leukemia; -30.9% (active) in the experiment on RPMI-8226 leukemia; -40.3% (active) with OVCAR-8 ovarian. Further, the growth in the experiment with OVCAR-5 ovarian was -25.3% (active); in the experiment on OVCAR-4 ovarian, -4.45% (active); with IGROV1 ovarian, -24.9% (active); in the experiment with OVCAR-3 ovarian, -23.9% (active); in the experiment on HS 578T breast it was 38.3%; in the experiment on NCI/ADR-RES ovarian it was -24.4% (active).

As for `C=C(C)[C@@H]1CC[C@]2(CN)CC[C@]3(C)[C@H](CC[C@@H]4[C@@]5(C)CCC(N)[C@@](C)(CO)[C@@H]5CC[C@]43C)[C@@H]12` (stereo partly drawn), the growth with SK-MEL-2 melanoma was -86.4% (active); with SN12C renal it was -69.3% (active); with UO-31 renal it was 65.8%; in the experiment on TK-10 renal, -86.3% (active); with ACHN renal, -77.7% (active); in the experiment with CAKI-1 renal, -15.7% (active). In addition, the growth in the experiment with A498 renal is 81.4%; in the experiment on CCRF-CEM leukemia, -44.8% (active); in the experiment with RPMI-8226 leukemia, -51.8% (active); in the experiment with OVCAR-8 ovarian, -72.9% (active); in the experiment on OVCAR-5 ovarian it was 48.5%; with OVCAR-4 ovarian, -4.67% (active). For the same molecule, the growth was -80.5% (active) in the experiment on SK-OV-3 ovarian; 67% in the experiment with IGROV1 ovarian; -75.9% (active) in the experiment with OVCAR-3 ovarian; -37.1% (active) in the experiment on HS 578T breast; 76.2% with NCI/ADR-RES ovarian.

Consider `COc1ccc(OC)c(Nc2nc3nonc3nc2Nc2cc(OC)ccc2OC)c1`, for which the growth was 64.5% in the experiment on SK-MEL-2 melanoma; 32.3% with SN12C renal; 10.8% in the experiment with UO-31 renal; 36.1% with TK-10 renal; -33.4% (active) in the experiment on ACHN renal; 53% in the experiment on CAKI-1 renal. Moreover, the growth with A498 renal was 60.7%; in the experiment with CCRF-CEM leukemia it was 97.8%; in the experiment on MOLT-4 leukemia, 88.8%; in the experiment on SR leukemia, 79.2%; in the experiment on RPMI-8226 leukemia it was 36.1%; in the experiment with OVCAR-8 ovarian, 47.8%. The growth with OVCAR-5 ovarian is 92.3%; in the experiment with OVCAR-4 ovarian it was -27.6% (active); in the experiment with SK-OV-3 ovarian, 46.1%; with IGROV1 ovarian, 95.3%; in the experiment with OVCAR-3 ovarian it was 26%; in the experiment on HS 578T breast, 44.6%. For the same molecule, the growth with NCI/ADR-RES ovarian is 44.8%.

Turning to `COc1ccc(/C(C)=N/NS(=O)(=O)c2ccc(C)cc2)cc1OC`, the growth was 122% in the experiment on SK-MEL-2 melanoma; 109% in the experiment on SN12C renal; 103% with UO-31 renal; 104% in the experiment with TK-10 renal; 103% in the experiment on ACHN renal; 90.4% in the experiment on CAKI-1 renal. The growth in the experiment with A498 renal was 87.2%; with CCRF-CEM leukemia it was 102%; in the experiment on MOLT-4 leukemia it was 98.2%; in the experiment on SR leukemia it was 137%; in the experiment on RPMI-8226 leukemia, 95.3%; with OVCAR-8 ovarian, 104%. In addition, the growth is 109% with OVCAR-5 ovarian; 107% with OVCAR-4 ovarian; 86.8% in the experiment on SK-OV-3 ovarian; 114% in the experiment on IGROV1 ovarian; 110% in the experiment on OVCAR-3 ovarian; 97.2% in the experiment with HS 578T breast. Besides, in the experiment on NCI/ADR-RES ovarian, the growth was 101%.

Regarding `Cc1[nH]c(-c2nc3ccccc3[nH]2)c(C)c1C(=O)NNc1ccc(Cl)cc1`, the growth in the experiment on SK-MEL-2 melanoma was 103%; in the experiment on SN12C renal it was 90.7%; with UO-31 renal, 72.5%; in the experiment on TK-10 renal, 106%; in the experiment on ACHN renal it was 102%; in the experiment with CAKI-1 renal, 80.2%. Further, the growth is 94.6% with CCRF-CEM leukemia; 81.6% with MOLT-4 leukemia; 88.6% in the experiment on SR leukemia; 90.2% with OVCAR-8 ovarian; 101% in the experiment with OVCAR-5 ovarian; 88.2% in the experiment with OVCAR-4 ovarian. For the same molecule, the growth in the experiment on IGROV1 ovarian was 88%; in the experiment with OVCAR-3 ovarian it was 98.4%; with HS 578T breast it was 92.7%; in the experiment with NCI/ADR-RES ovarian, 96.3%.

As to `CC(C)c1ccc(NC(=O)Cc2ccc(Nc3ncnc4cc(-c5cnn(CCN(C)C)c5)ccc34)cc2)cc1`, the growth with SK-MEL-2 melanoma is 65.7% [30 µM]; in the experiment on SN12C renal, -95.9% [30 µM] (active); in the experiment with UO-31 renal, -72.9% [30 µM] (active); in the experiment on TK-10 renal it was -57.3% [30 µM] (active); with ACHN renal it was -71.5% [30 µM] (active); with CAKI-1 renal, -40.7% [30 µM] (active). Further, the growth is 42.2% [30 µM] with A498 renal; -28.2% [30 µM] (active) in the experiment with CCRF-CEM leukemia; -50.9% [30 µM] (active) in the experiment with MOLT-4 leukemia; -49.1% [30 µM] (active) with SR leukemia; -27.5% [30 µM] (active) in the experiment on OVCAR-8 ovarian; -98.9% [30 µM] (active) with OVCAR-5 ovarian. Further, the growth in the experiment with OVCAR-4 ovarian was -83.1% [30 µM] (active); in the experiment with SK-OV-3 ovarian it was -30.6% [30 µM] (active); in the experiment with IGROV1 ovarian it was -69.7% [30 µM] (active); in the experiment with OVCAR-3 ovarian, -89.6% [30 µM] (active); with HS 578T breast it was -60.6% [30 µM] (active); with NCI/ADR-RES ovarian, 52.4% [30 µM].

As to `NC(=O)c1c(NC(=O)c2ccc(C(F)(F)F)cc2Cl)sc2c1CCC(=O)C2`, the growth in the experiment with SK-MEL-2 melanoma is -11.1% (active); with SN12C renal, -5.19% (active); in the experiment on UO-31 renal it was -100% (active); with TK-10 renal, 6.29% (active); in the experiment on ACHN renal it was -91.1% (active); in the experiment with CAKI-1 renal it was -82.2% (active). Moreover, the growth in the experiment with A498 renal was 61.9%; in the experiment on CCRF-CEM leukemia, -1.78% (active); in the experiment on MOLT-4 leukemia, -12.9% (active); in the experiment with RPMI-8226 leukemia, -22.7% (active); in the experiment with OVCAR-8 ovarian it was 10.2%; with OVCAR-5 ovarian, -41.9% (active). Moreover, the growth in the experiment with OVCAR-4 ovarian is -74.7% (active); with SK-OV-3 ovarian it was -6.73% (active); in the experiment with IGROV1 ovarian, -39.2% (active); with OVCAR-3 ovarian it was -57.4% (active); in the experiment on HS 578T breast it was -7.87% (active); with NCI/ADR-RES ovarian, -13.9% (active).
